Measured values as given in PubChem BioAssay (NCI).
Several values for one entry are separate records, joined by “and”; a condition that tells them apart may be missing. Identical values can stand only once. The panel holds about 79,000 compounds, 15% with a hit somewhere; the sample as a whole holds those more often. More than one record can exist for a structure, and the calls need not agree. Activity calls are given as the source filed them. Cut-off read from the data, not from the text of the source: active = growth inhibition above about 70%; inactive = the rest.

How the values were obtained:
[1] = NCI Yeast Anticancer Drug Screen. Data for the rad52 strain (AID 147);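 note: 0% = growth of vehicle-treated control cultures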; conditions: S. cerevisiae rad52 mutant growth inhibition, stronger effect = higher value
How it was run: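 DNA repair-defective yeast; compound exposure; growth scored against vehicle controls.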

[2] = NCI Yeast Anticancer Drug Screen. Data for the wt1 strain (AID 149);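 note: 0% = growth of vehicle-treated wt1 cultures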; conditions: S. cerevisiae wt1 strain (SPY 50644) growth inhibition, stronger effect = higher value
How it was run: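 Readout: yeast growth inhibition, normalised to vehicle controls, in the wt1 strain exposed to test compounds.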

[3] = NCI Yeast Anticancer Drug Screen. Data for the mgt1 strain (AID 153); conditions: S. cerevisiae mgt1 mutant growth inhibition, stronger effect = higher value
How it was run: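 Growth inhibition relative to vehicle controls was scored for the mgt1 yeast strain after compound exposure.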

[4] = NCI Yeast Anticancer Drug Screen. Data for the rad50 strain (AID 155);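 note: 0% = growth of vehicle-only cultures of the same strain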; conditions: S. cerevisiae rad50 strain growth inhibition, stronger effect = higher value
How it was run: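 Compounds were tested on a yeast strain with an engineered DNA damage repair alteration; the reported value is growth inhibition normalised to vehicle treatment.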

[5] = NCI Yeast Anticancer Drug Screen. Data for the mec2-1 strain (AID 157); conditions: S. cerevisiae mec2-1 strain, stronger effect = higher value
How it was run: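 Growth inhibition is read against vehicle-treated controls after compound exposure of the mec2-1 yeast strain, which is defective in DNA damage repair or cell cycle control.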

[6] = NCI Yeast Anticancer Drug Screen. Data for the rad14 strain (AID 159);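 note: 0% = growth of vehicle-treated control cultures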; conditions: S. cerevisiae rad14 strain growth inhibition, stronger effect = higher value
How it was run: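 Compound-treated yeast with a defined DNA-repair lesion; growth inhibition normalised to vehicle-treated cultures.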

[7] = NCI Yeast Anticancer Drug Screen. Data for the sgs1 mgt1 strain (AID 161);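 note: 0% = growth of cultures given vehicle only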; conditions: S. cerevisiae sgs1 mgt1 strain, stronger effect = higher value
How it was run: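 Yeast cells carrying a defined DNA-repair defect were exposed to test compounds. Growth inhibition was measured relative to vehicle-treated controls.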

[8] = NCI Yeast Anticancer Drug Screen. Data for the CLN2oe strain (AID 163);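 note: 0% = growth of vehicle-only control cultures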; conditions: S. cerevisiae CLN2oe strain, stronger effect = higher value
How it was run: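 Compound-treated yeast; growth vs vehicle ctrl = % inhibition. Genetically altered strain (cell-cycle control).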

[9] = NCI Yeast Anticancer Drug Screen. Data for the cln2 rad14 strain (AID 165);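 note: 0% = growth equal to vehicle treated cultures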; conditions: S. cerevisiae cln2 rad14 strain, stronger effect = higher value
How it was run: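 Growth inhibition, relative to vehicle-treated controls, is the read-out. The test organism is a yeast strain with defined genetic alterations, cln2 rad14.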

[10] = NCI Yeast Anticancer Drug Screen. Data for the bub3 strain (AID 167); conditions: S. cerevisiae bub3 mutant strain, stronger effect = higher value
How it was run: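 Growth of a checkpoint-deficient yeast mutant is measured after compound exposure. Values represent inhibition relative to vehicle.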

[11] = NCI Yeast Anticancer Drug Screen. Data for the wt2 strain (AID 169);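 note: 0% = growth of vehicle-treated yeast cultures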; conditions: S. cerevisiae wt2 strain growth inhibition, stronger effect = higher value
How it was run: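 Compound exposure of yeast; growth compared with vehicle controls; inhibition reported.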

[12] = NCI Yeast Anticancer Drug Screen. Data for the mlh1 strain (AID 171);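 note: 0% = growth of vehicle-treated control cultures of the same strain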; conditions: S. cerevisiae mlh1 strain growth inhibition, stronger effect = higher value
How it was run: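 Compounds are applied to a genetically altered yeast strain, and its growth is compared with that of vehicle-treated cultures to give percent inhibition.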

[13] = NCI Yeast Anticancer Drug Screen. Data for the sgs1 strain (AID 173);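 note: 0% = growth of vehicle-only control cultures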; conditions: S. cerevisiae sgs1 mutant, stronger effect = higher value
How it was run: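 Compounds applied to genetically altered yeast; growth compared with vehicle-treated cultures to give % inhibition.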

[14] = NCI Yeast Anticancer Drug Screen. Data for the mlh1 rad18 strain (AID 175); conditions: S. cerevisiae mlh1 rad18 strain growth inhibition, stronger effect = higher value
How it was run: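 Cells of a genetically altered yeast strain, deficient in DNA damage repair, were treated with compound. Their growth was then compared with that of vehicle-treated cultures to give inhibition.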

[15] = NCI Yeast Anticancer Drug Screen. Data for the rad18 strain (AID 177); conditions: S. cerevisiae rad18 mutant growth inhibition, stronger effect = higher value
How it was run: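 Compounds are applied to a repair-deficient yeast strain, and growth is compared with that of vehicle-treated cultures to give percent inhibition.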

[16] = at 5.0 µM (retest, dose inferred, filed as 0.5)
[17] = at 50.0 µM (retest, dose inferred, filed as 5.0)

Measured: growth inhibition

CCc1c(Cl)c(C)cc(O)c1Cl
inactive: [1]; at 1.2 µM 4% | [1]; at 3.7 µM -9% | [1]; at 11.0 µM 8% | [1]; at 33.0 µM 22% | [2]; at 1.2 µM -31% | [2]; at 3.7 µM -18% | [2]; at 11.0 µM -33% | [2]; at 33.0 µM -33% | [3]; at 1.2 µM 19% | [3]; at 3.7 µM 5% | [3]; at 11.0 µM 29% | [3]; at 33.0 µM 49% | [4]; at 1.2 µM -27% | [4]; at 3.7 µM -30% | [4]; [16] 38% | [4]; at 11.0 µM -27% | [4]; at 33.0 µM 23% | [5]; at 1.2 µM -10% | [5]; at 3.7 µM 1% | [5]; [16] 46% | [5]; at 11.0 µM 5% | [5]; at 33.0 µM 12% | [6]; at 1.2 µM -8% | [6]; at 3.7 µM -46% | [6]; at 11.0 µM -19% | [6]; at 33.0 µM 4% | [7]; [16] -26% | [7]; [17] 46% | [8]; at 1.2 µM -7% | [8]; at 3.7 µM -18% | [8]; at 11.0 µM -4% | [8]; at 33.0 µM 6% | [9]; [16] 32% | [9]; [17] 44% | [10]; at 1.2 µM -8% | [10]; at 3.7 µM -19% | [10]; [16] 3% | [10]; at 11.0 µM -7% | [10]; at 33.0 µM 20% | [10]; [17] 53% | [11]; at 1.2 µM -35% | [11]; at 3.7 µM -30% | [11]; at 11.0 µM -26% | [11]; at 33.0 µM -9% | [12]; at 1.2 µM 6% | [12]; at 3.7 µM -7% | [12]; at 11.0 µM 12% | [12]; at 33.0 µM 19% | [13]; at 1.2 µM -4% | [13]; at 3.7 µM -4% | [13]; at 11.0 µM 5% | [13]; at 33.0 µM 33% | [14]; [16] 35% | [15]; at 1.2 µM -20% | [15]; at 3.7 µM 6% | [15]; at 11.0 µM -23% | [15]; at 33.0 µM -46% | [15]; at 100.0 µM 50%
active: [1]; at 100.0 µM 96% | [2]; at 100.0 µM 72% | [3]; at 100.0 µM 95% | [4]; [17] 91% | [4]; at 50.0 µM 91.4% | [4]; at 100.0 µM 94% | [5]; [17] 94% | [5]; at 50.0 µM 84.7% | [5]; at 100.0 µM 93% | [6]; at 100.0 µM 90% | [7]; at 50.0 µM 86.2% | [8]; at 100.0 µM 75% | [9]; at 50.0 µM 77.2% | [10]; at 50.0 µM 92.6% | [10]; at 100.0 µM 85% | [11]; at 100.0 µM 92% | [12]; at 100.0 µM 82% | [13]; at 100.0 µM 91% | [14]; [17] 85% | [14]; at 50.0 µM 89.5%

CC1=CC(=C(c2ccc(N)cc2)c2ccc(N)cc2)C=CC1=N
38% (inactive) and 93% (active): [4]; [17]
active: [1]; at 100.0 µM 91% | [3]; at 100.0 µM 76% | [4]; at 100.0 µM 82% | [5]; [17] 89% and 80% | [5]; at 100.0 µM 73% | [6]; at 100.0 µM 74% | [8]; at 100.0 µM 78% | [10]; [17] 90% and 76% | [10]; at 100.0 µM 88% | [11]; at 100.0 µM 94%
inactive: [1]; at 1.2 µM 20% | [1]; at 3.7 µM 49% | [1]; at 11.0 µM 47% | [1]; at 33.0 µM 32% | [2]; at 1.2 µM 0% | [2]; at 3.7 µM -1% | [2]; at 11.0 µM 7% | [2]; at 33.0 µM 2% | [2]; at 100.0 µM 19% | [3]; at 1.2 µM -9% | [3]; at 3.7 µM 1% | [3]; at 11.0 µM -8% | [3]; at 33.0 µM 4% | [4]; at 1.2 µM -2% | [4]; at 3.7 µM 17% | [4]; [16] 21% and 1% | [4]; at 11.0 µM 17% | [4]; at 33.0 µM 7% | [4]; at 50.0 µM 32.7% and 35.3% | [5]; at 1.2 µM 7% | [5]; at 3.7 µM 2% | [5]; [16] 14% and -7% | [5]; at 11.0 µM -1% | [5]; at 33.0 µM -6% | [5]; at 50.0 µM 58.7% and 12.3% | [6]; at 1.2 µM -9% | [6]; at 3.7 µM 0% | [6]; at 11.0 µM -4% | [6]; at 33.0 µM -4% | [7]; [16] 15% and 2% | [7]; [17] 30% and 50% | [7]; at 50.0 µM 59.5% and 48.1% | [8]; at 1.2 µM 22% | [8]; at 3.7 µM 43% | [8]; at 11.0 µM 39% | [8]; at 33.0 µM 23% | [10]; at 1.2 µM -12% | [10]; at 3.7 µM 8% | [10]; [16] 18% and -1% | [10]; at 11.0 µM 8% | [10]; at 33.0 µM 12% | [10]; at 50.0 µM 58.8% and 24.9% | [11]; at 1.2 µM -18% | [11]; at 3.7 µM -13% | [11]; at 11.0 µM -12% | [11]; at 33.0 µM -6% | [12]; at 1.2 µM 1% | [12]; at 3.7 µM -4% | [12]; at 11.0 µM 1%
